Activation data for 57 molecules are collected here from PubChem BioAssay AID652067 (The Scripps Research Institute Molecular Screening Center, 2013).

SMILES strings stand for the structures. Hit rate of the full screen: of about 370,000 compounds, about 5,400 (1.5%) were called active. This excerpt belongs to a sample that is enriched for actives. Unmarked numbers belong to inactive results.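 The calls were made as follows: active = activation above the mean of all tested compounds plus 3 SD (cut at about 5.5% in these data); inactive = the rest.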

The assay relates to DAF-12 nuclear receptor (Haemonchus contortus). Briefly: H. contortus DAF-12 nuclear receptor activators, primary screen, cell-based, luminescence, HEK293, lit1-tk-luc reporter (AID 652067).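 Also: 100% = response to 3 µM Δ7-dafachronic acid high control.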 Particulars: HEK293 hcDAF-12 lit1-tk-luc reporter, at 6.8 µM, active compounds read high, 0% DMSO, 100% Δ7-dafachronic acid.
In the case of `Cc1ccc(C(=O)N(Cc2ccccn2)CC2CCCO2)cc1` (configuration not stated), the activation is -1.39%.

With `COc1cccc(/C=C2\CC3(OC(C)=O)CCCN2C3)c1` (configuration not stated), the activation is -1.14%.

As for `O=C(N/N=C/c1ccc(OC(=O)c2ccccc2Cl)cc1)c1ccc(O)cc1`, the activation is 5.89% (active).

Regarding `COc1ccc(-c2cc(C(=O)NC(Cc3c[nH]c4ccccc34)C(=O)O)c(C)o2)cc1OC` (configuration not stated), the activation was 6.3% (active).

For `O=C1[C@@H](c2ccccc2)[C@@H](c2ccccc2)N1c1ccccc1`, the activation was -1.98%.

In the case of `O=C(CN1C(=O)c2ccccc2S1(=O)=O)N1CCc2ccccc21`, the activation was -5.07%.

For `COc1cccc(CN(C)C(=O)CC23CC4CC(CC(C4)C2)C3)c1OC`, the activation was -1.43%.

In the case of `CCNc1nc(-c2cc3ccccc3o2)cs1`, the activation is 6.62% (active).

As to `CCc1ccccc1NC(=O)c1ccc2c(c1)CCN2S(C)(=O)=O`, the activation was -0.87%.

`Cc1ccc(C(=O)O/N=C(\N)c2ccccn2)cc1Cl`: the activation was 8.22% (active).

For the molecule `CCc1ccc(-c2nnn(Cc3nc4ccccc4s3)n2)cc1`, the activation was 3.01%.

Consider `COc1ccccc1C(=O)NC(=O)COC(=O)C1CC1`, for which the activation is 0.43%.

Consider `C=CCN1[C@@H](Cc2ccccc2)COc2cccc(N3CCSCC3)c2S1(=O)=O`, for which the activation was -1.72%.

On to `CCOc1ccc(NC(=O)COC(=O)C2CCC(=O)N2)c([N+](=O)[O-])c1` (configuration not stated), for which the activation was 3.85%.

`O=c1[nH]n2c(=O)c3c([nH]c2c1N=Nc1ccccc1)CCC3`: the activation is 0.16%.

Regarding `O=C(N/N=C/c1ccc(OCC2COCCO2)cc1)c1ccc(Br)cc1` (configuration not stated), the activation is -1.26%.

For the molecule `NC(=O)c1ccccc1N=Cc1ccc2ccccc2c1`, the activation was 10.7% (active).

In the case of `COc1ccccc1Nc1ncc(C(C)=O)c(C)n1`, the activation was -0.49%.

Consider `Cc1noc(C)c1NC(=O)Nc1ccc2c(c1)C(=O)N([C@H](C)CO)C[C@H](C)[C@H](CN(C)Cc1ccncc1)OCCCC[C@@H](C)O2`, for which the activation was -0.42%.

Take `CCOc1ncccc1C(=O)OCC(=O)c1c[nH]c2ccccc12`: the activation is 4.68%.

In the case of `Brc1ccc(-c2noc(-c3ccccc3)n2)o1`, the activation was 7.04% (active).

For the molecule `Cc1ccc(-n2c(SCC(=O)Nc3ccc(S(=O)(=O)Nc4nccs4)cc3)nnc2-c2cccnc2)cc1`, the activation was -2.17%.

Take `COc1cc(C(O)c2nc3ccccc3n2C)cc(OC)c1OC` (configuration not stated): the activation is -1.25%.

For the molecule `Cc1cc(O)c(Sc2ccccc2)c(=O)o1`, the activation is 0.75%.

In the case of `CCn1c(SCC(=O)NCC2CCCO2)nc2ccccc21` (configuration not stated), the activation was 1.17%.

With `Cc1cnc(C)c(N2CCN(C(=O)C3CCC(=O)N(CCc4cccc(F)c4)C3)CC2)n1` (configuration not stated), the activation was -0.94%.

`COC(=O)C1=C(C)N(Cc2ccc(C(F)(F)F)cc2)C(=NCc2ccc(C(F)(F)F)cc2)NC1c1cccc(Cl)c1` (configuration not stated): the activation is -0.62%.

For the molecule `C=CCNc1nc(Nc2ccc(Cl)cc2)nc(OC)n1`, the activation is -0.18%.

For `O=c1c2c(nc3n1CCCCC3)sc1c(O)cccc12`, the activation is 5.87% (active).

For `CCCOc1ccc(Oc2c(Cl)cnn(Cc3cccc4ccccc34)c2=O)cc1`, the activation is 0.08%.

Consider `Cc1cc(C)c2nc(NC(=O)C3CCCO3)sc2c1` (configuration not stated), for which the activation was 8.44% (active).

With `COc1ccc(C)cc1NC(=O)CN1c2cccc3cccc(c23)S1(=O)=O`, the activation was -2.24%.

`COc1ccc([C@H]2OC(=O)C[C@H]2C(=O)N2CCN(c3ccccc3F)CC2)cc1OC`: the activation is -0.81%.

`Cc1cccc(NC(=O)c2cc3c(C)nn(-c4ccccc4)c3s2)c1`: the activation is -3.69%.

`COC(=O)CC1CCc2cc(C)cc(C(CC(C)C)NC(=O)[C@H](CC(C)C)NC(=O)OCc3ccccc3)c2O1` (some centres not stated): the activation was -1.44%.

On to `CC(=NNC(N)=O)c1ccc(Cl)c(-n2cccc2)c1`, for which the activation is 0.37%.

Consider `CCCn1cc(SCC(N)=O)c2ccccc21`, for which the activation was 2.17%.

As to `Cc1ccc(NN=Nc2nc3c([nH]2)c(=O)n(C)c(=O)n3C)cc1`, the activation is 9.25% (active).

As to `COc1ccccc1OCC(=O)OCc1cc(-c2ccco2)on1`, the activation was -2.08%.

On to `CC(=O)Nc1cccc(C(=O)OCC(=O)NCc2cc(C)c(O)c(C)c2)c1`, for which the activation was 1.87%.

With `COC(=O)[C@]1(C#N)CC(=O)N(CC2CCCCC2)[C@@H]1c1ccccc1`, the activation is 0.64%.

With `O=C(NC1CCCC1)c1cc(-c2ccccc2)on1`, the activation was 4.69%.

Consider `COc1ccc(S[C@]2(C(=O)N(C)C)CC(=O)N(c3ccc(OC)cc3)[C@@H]2c2ccc(OC)cc2)cc1`, for which the activation was -2.06%.

Take `COc1ccccc1Cc1c(-c2ccc(Cl)cc2)nc2c3ccccc3ccn12`: the activation was 2.15%.

For the molecule `C=CCN(C(=O)[C@@H](CCCC)[C@@H](O)c1ccc(Cl)cc1)c1ccccc1`, the activation is -1.78%.

With `Cc1oc(CC(C)C)c(CN2CCCC2)c1C(=O)O`, the activation was -1.65%.

With `CCCCCCCCNS(=O)(=O)/C=C/c1cc(C)ccc1CNC(=O)OC(C)(C)C`, the activation was -0.7%.

In the case of `CC(=O)C1=C(C)N(Cc2ccccc2)C(=S)NC1c1cccc(Br)c1` (configuration not stated), the activation is 1.52%.

As to `O=C1C(=O)N(Cc2ccc(-c3ccsc3)cc2)c2ccc(OC(F)(F)F)cc21`, the activation is 1.15%.

Consider `Cc1ccc(Cc2c(-c3ccc(C)cc3)nc3c4ccccc4ccn23)cc1`, for which the activation was 4.63%.

On to `Cc1ccc(OC(=O)c2c(C)nn(-c3ccccc3)c2C)cc1`, for which the activation was 5.72% (active).

`CCc1ccc2oc(-c3ccc(N)cc3)nc2c1`: the activation was 11.8% (active).

`C=CS(=O)(=O)N(Cc1nnn(Cc2ccccc2)c1Br)[C@H](C(=O)OC)C(C)C`: the activation is -3.12%.

Regarding `CCOC(=O)[C@]12CCCC3=C1N(CCC3)C(=O)[C@@H](CC(=O)NCC13CC4CC(CC(C4)C1)C3)C2`, the activation was -1.5%.

For the molecule `Cn1c(-c2ccco2)nc2cc3ccccc3cc21`, the activation was 17.4% (active).

In the case of `Cc1cc(C(=O)NN=C/C=C/c2ccco2)n[nH]1`, the activation is -0.38%.

For the molecule `O=C(CSc1nnnn1C1CCCC1)Nc1ccc2c(c1)OCCO2`, the activation was 1.27%.
